Measured values published in PMC4336329 (PLoS ONE, 2015).
Screen size: about 310,000 compounds; about 14,000 (4.5%) showed an effect of 50% or more. The effect is printed as a negative number. Shown is part of a subset that was picked to be rich in strong results.

Target: human ether-à-go-go-related gene (hERG) potassium channel (human, UniProt Q12809)
Assay: primary screen, population patch clamp on CHO cells stably expressing hERG; higher = less effect of the substance
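Also: peak tail current of the secondary pulse compared with the same well before compound.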

Sequence of human ether-à-go-go-related gene (hERG) potassium channel (Q12809 whole entry, looked up): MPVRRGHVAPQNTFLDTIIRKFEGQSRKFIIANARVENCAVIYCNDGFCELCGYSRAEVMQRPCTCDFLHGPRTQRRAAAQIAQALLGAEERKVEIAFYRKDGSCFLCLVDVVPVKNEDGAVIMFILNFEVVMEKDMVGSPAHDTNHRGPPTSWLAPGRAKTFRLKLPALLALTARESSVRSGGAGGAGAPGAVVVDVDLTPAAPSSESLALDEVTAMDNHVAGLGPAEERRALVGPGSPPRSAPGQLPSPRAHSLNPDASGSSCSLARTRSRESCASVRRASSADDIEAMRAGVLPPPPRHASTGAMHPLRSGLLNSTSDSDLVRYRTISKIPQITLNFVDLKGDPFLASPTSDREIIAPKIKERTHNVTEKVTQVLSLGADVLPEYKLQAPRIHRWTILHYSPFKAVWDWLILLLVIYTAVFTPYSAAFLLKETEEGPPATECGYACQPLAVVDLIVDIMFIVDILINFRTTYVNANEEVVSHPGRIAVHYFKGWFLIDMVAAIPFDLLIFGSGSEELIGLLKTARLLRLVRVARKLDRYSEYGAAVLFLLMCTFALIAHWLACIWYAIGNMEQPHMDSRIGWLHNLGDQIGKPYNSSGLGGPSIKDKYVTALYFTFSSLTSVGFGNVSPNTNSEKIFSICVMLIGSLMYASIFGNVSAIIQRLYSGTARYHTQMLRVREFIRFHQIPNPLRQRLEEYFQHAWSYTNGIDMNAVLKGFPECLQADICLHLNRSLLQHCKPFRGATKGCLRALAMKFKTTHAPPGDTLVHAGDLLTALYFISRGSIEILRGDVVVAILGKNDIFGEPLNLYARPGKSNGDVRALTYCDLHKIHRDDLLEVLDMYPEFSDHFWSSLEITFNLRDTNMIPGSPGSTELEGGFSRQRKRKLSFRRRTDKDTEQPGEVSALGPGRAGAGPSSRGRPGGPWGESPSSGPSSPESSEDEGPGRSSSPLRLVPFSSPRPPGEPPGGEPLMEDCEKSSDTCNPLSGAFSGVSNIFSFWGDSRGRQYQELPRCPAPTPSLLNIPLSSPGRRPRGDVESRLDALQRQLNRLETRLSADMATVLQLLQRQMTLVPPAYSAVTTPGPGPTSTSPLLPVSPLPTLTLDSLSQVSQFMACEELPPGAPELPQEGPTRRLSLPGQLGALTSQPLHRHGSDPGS

In order of falling “hERG current change (%, negative = inhibition) at 10uM” value:
1. CCn1c(-c2csc(C(C)C)c2)n[nH]c1=S  37.1%
2. CCc1ccc(C2=NNC(=Nc3c(C)n(C)n(-c4ccccc4)c3=O)SC2)cc1  34.4%
3. NS(=O)(=O)c1ccc(NC(=S)Nc2ccc(Br)c(Cl)c2)cc1  21.3%
4. COC(=O)C(NC(=O)CSc1nc(N)cc(=O)[nH]1)c1ccccc1 (stereo not shown)  18.3%
5. O=C(Cn1c(=S)[nH]c2ccccc2c1=O)NCCc1ccccc1  16%
6. COc1cccc(CCNC(=O)CC2C(=O)NCCN2CC(C)(C)C)c1 (stereo not shown)  15.8%
7. C/C(=N\NC(=O)c1cccc(S(=O)(=O)N2CCCC2)c1)c1ccco1  14.1%
8. CCC(NC(=S)NC1CCCCC1)c1ccc(C(C)C)cc1 (stereo not shown)  13.7%
9. Cc1ccc(NC(=O)CCC(=O)N2CCOCC2)nc1  13%
10. CCCc1cc(=O)oc2cc(C)cc(OCc3nn[nH]n3)c12  13%
11. COc1ccccc1C(=O)Nc1c2c(nn1-c1ccc(Cl)cc1)CS(=O)(=O)C2  9.63%
12. CCCCCN(C(=O)NC(=O)NC(C)CC)S(C)(=O)=O (stereo not shown)  9.23%
13. CCOc1ccc(OCC)c(NC(=O)C2CCCN(S(=O)(=O)c3c(C)n[nH]c3C)C2)c1 (stereo not shown)  8.8%
14. COc1ccc(OCC(O)CN2CCCCC2)cc1.Cl (stereo not shown)  8.1%
15. C=CCc1ccc(OCCn2cncn2)c(OC)c1  7.93%
16. COC(=O)N1C(=O)[C@](c2ccc(Cl)cc2)(C(C)C)N1C(=O)OC  7.07%
17. CCCN1CCC(=O)N(CCSc2ccc(NC(C)=O)cc2)CC1  6.8%
18. CC(=O)c1ccc(NC(=O)C(=O)c2cn(CC(=O)N3CCCCC3)c3ccccc23)cc1  6.65%
19. COc1ccc(C2/C=C\CN(C(=O)Nc3ccc(C(F)(F)F)cc3)CC(=O)N2Cc2ccc(F)cc2)cc1 (stereo not shown)  6.55%
20. CCOC(=O)c1cc(-c2ccccc2)n(CC(=O)Nc2ccc(OC)cc2)c1C  6.19%
21. CCCCN(c1ccccc1)S(=O)(=O)c1cccc(C(=O)O)c1  5.27%
22. CC(=O)Nc1ccc(SC[C@H](Cc2ccccc2)N2CC[C@@H](C(C)(C)C)CCC2=O)cc1  5.23%
23. Cc1ccc2nc(CCc3nc4ccc(C)cc4o3)oc2c1  4.09%
24. C=CCn1c(O)c(N=Nc2ccccc2C)c2ccccc21  4.06%
25. Cc1ccc2[nH]c3c(c2c1)SC(C)(C)CC3=O  3.75%
26. O=C1C2CCCN2C(c2ccccc2F)N1c1cccc(Cl)c1 (stereo not shown)  3.69%
27. CCOC(=O)[C@H]1[C@H]2COc3ccc(Cl)cc3[C@@H]2N2C(=O)c3cc(Cl)ccc3NC(=O)[C@@]12C  3.59%
28. Cc1ccc(OCC(=O)Nc2cnn(CCCC(=O)O)c2)c([N+](=O)[O-])c1  3.59%
29. CC(=O)N1CCN(S(=O)(=O)c2cccc(C(=O)Nc3nccs3)c2)CC1  3.42%
30. CC(=O)c1cc(-c2ccccc2)n(CCC(=O)NC2CCCC2)c1C  0.876%
31. COc1nc(Oc2ccc(=O)n(C)n2)nc(N(C)C)n1  0.595%
32. O=C(NCCO)c1ccc(Oc2ccc(C(F)(F)F)cc2[N+](=O)[O-])cc1  -0.131%
33. COc1ccccc1OCCCCN1CCCCC1  -1.89%
34. C/C(=N\OC(=O)c1c(-c2ccccc2Cl)noc1C)c1nccs1  -2.44%
35. COc1ccc(N2CC(NC(=O)c3cccc4ccccc34)CC2=O)cc1OC (stereo not shown)  -2.85%
36. NC(CO)(CO)CO.O=C(c1ccccc1)c1ccc2n1CCC2C(=O)O (stereo not shown)  -3.5%
37. CC(C)=CCCC(C)NC(=O)NC1CCCCC1 (stereo not shown)  -3.64%
38. COc1ccc(COC(=O)C2=C(C)NC(=O)NC2c2ccc(O)c(OC)c2)cc1 (stereo not shown)  -3.97%
39. CCCOc1ccc(NC(=O)CC2C(=O)OCC3CCCCN32)cc1 (stereo not shown)  -4.12%
40. Cl.OC(CNCCCN1CCCCC1)COc1ccccc1 (stereo not shown)  -4.25%
41. COc1cccc(OC)c1C(=O)OCC(=O)N(c1ccccc1)C1CCCCC1  -4.4%
42. COc1ccc(/C(N)=C/C(=O)C(C)(C)C)cc1  -5.64%
43. CCCNC(=O)CCn1c(-c2ccc(C)cc2)cc(C(=O)OCC)c1C  -6.08%
44. C/C(=N/OC(=O)c1c(-c2ccccc2Cl)noc1C)c1cnccn1  -7.04%
45. CC(=O)Nc1ccc(SC[C@H](Cc2ccccc2)N2CC[C@@H](O)CCC2=O)cc1  -7.75%
46. CC(=O)Nc1ccc(SC[C@H](Cc2ccccc2)N2CC[C@@H](C)CCC2=O)cc1  -8.11%
47. CCOC(=O)c1cc(-c2ccc(C)cc2)n(CCC(=O)NCCCOC)c1C  -11.5%
48. CCOC(=O)c1cc(-c2ccccc2)n(CCC(=O)NC(C)CC)c1C (stereo not shown)  -12.5%
49. COc1ccc(-n2nnnc2SCC(=O)N2CCCc3ccccc32)cc1OC  -13.4%
50. COc1ccc(N(CC(=O)NCc2ccc3c(c2)OCO3)C(=O)c2csnn2)cc1  -13.6%
51. CCOC(=O)c1ccccc1N/C=C/C(=O)c1cccs1  -14.9%
52. Cc1onc(-c2c(F)cccc2Cl)c1C(=O)O/N=C(\N)c1ccc([N+](=O)[O-])o1  -16.8%
53. Cn1c(=O)oc2cc(S(=O)(=O)NCCC(=O)N3CCN(c4ccccc4F)CC3)ccc21  -17%
54. CCOc1ccc(-c2cnc3n2CCC3)cc1.Cl  -18.3%
55. Cc1onc(-c2c(F)cccc2Cl)c1C(=O)N1CCCc2ccccc21  -21.5%
56. CCOC(=O)c1cc(-c2ccccc2)n(CCC(=O)N2CCN(c3ccc(OC)cc3)CC2)c1C  -25.5%
57. CC(=O)Nc1ccc(SC[C@H](CC(C)C)N2CCN(CC(C)C)CCC2=O)cc1  -28.1%
58. CCN(CC)CCn1c2c(c(SCC(=O)NCc3ccccc3)nc1=O)CCCC2  -31.4%
59. N#Cc1ccc(S(=O)(=O)NC2CCN(Cc3ccccc3)CC2)cc1  -31.8%
60. COc1ccc(-c2cnc3n2CCCCC3)cc1  -33.1%
61. CCOc1ccc(C(O)(c2ccccc2)C(CN2CCCC2)c2ccccc2)cc1.Cl (stereo not shown)  -34%
62. COc1ccc(-n2nc(C(=O)NCC(=O)N3CCN(c4ccccn4)CC3)c3ccccc3c2=O)cc1  -34.3%
63. COc1ccc(OCC(O)Cn2c(=N)n(CCN3CCOCC3)c3ccccc32)cc1.Cl (stereo not shown)  -34.7%
64. CCN(CC)CCn1c2c(c(SCC(=O)NCc3ccccc3)nc1=O)CCC2  -38.7%
65. Cl.N=c1n(CCN2CCOCC2)c2ccccc2n1CC(O)COc1ccccc1 (stereo not shown)  -39.3%
66. COc1ccccc1NC(=O)CSc1nc(=O)n(CCN(C)C)c2c1CCCC2  -40.4%
67. O=C(CSc1nc(=O)n(CCCN2CCOCC2)c2c1CCCC2)Nc1ccccc1Cl  -42.9%
68. Cc1ccc(OCC(O)Cn2c(=N)n(CCN3CCOCC3)c3ccccc32)cc1.Cl (stereo not shown)  -43.6%
69. Cc1onc(-c2ccccc2Cl)c1C(=O)O/N=C(\N)c1ccc([N+](=O)[O-])o1  -43.6%
70. CC(=O)Nc1ccc(SC[C@H](Cc2ccccc2)N2CCN(CC(C)C)CCC2=O)cc1  -44.2%
71. Cc1c(Cl)cccc1NC(=O)CSc1nc(=O)n(CCCN2CCOCC2)c2c1CCC2  -47.1%
72. CCOC(=O)c1cc(-c2ccc(OC)cc2)n(CCC(=O)NCCN2CCC(C)CC2)c1C  -52.4%
73. CCN(CC)CCCn1c2c(c(SCC(=O)Nc3ccccc3Cl)nc1=O)CCC2  -55.4%
74. CCN(CC)CCn1c2c(c(SCC(=O)Nc3ccccc3Cl)nc1=O)CCCC2  -55.6%
75. CC(=O)Nc1ccc(SC[C@H](Cc2ccccc2)N2CCN(CCc3ccccc3)CCC2=O)cc1  -55.9%
76. C/C(=N\OC(=O)c1c(-c2ccccc2Cl)noc1C)c1ccncc1  -58.6%
77. CC(=O)Nc1ccc(SC[C@H](CC(C)C)N2CCN(CCc3ccccc3)CCC2=O)cc1  -59.1%
78. CCN(CC)CCn1c2c(c(SCC(=O)Nc3ccccc3Cl)nc1=O)CCC2  -59.8%
79. CCOc1ccc(-c2cnc3n2CCCCC3)cc1  -63.3%
80. CCOC(=O)c1cc(-c2ccc(F)cc2)n(CCC(=O)NC2CCN(Cc3ccccc3)CC2)c1C  -64.2%
81. Cc1onc(-c2cccc(Cl)c2Cl)c1C(=O)O/N=C(\N)c1ccc([N+](=O)[O-])o1  -65%
82. COc1ccccc1OCC(O)Cn1c(=N)n(CCN2CCCCC2)c2ccccc21.Cl (stereo not shown)  -65.4%
83. CCOC(=O)c1cc(-c2ccc(OC)cc2)n(CCC(=O)NC2CCN(Cc3ccccc3)CC2)c1C  -65.7%
84. COc1ccc(OCC(O)Cn2c(=N)n(CCN3CCCCC3)c3ccccc32)cc1.Cl (stereo not shown)  -68.1%
85. Cl.N=c1n(CCN2CCCCC2)c2ccccc2n1CC(O)COc1ccccc1 (stereo not shown)  -68.2%
86. Cc1ccc(OCC(O)Cn2c(=N)n(CCN3CCCCC3)c3ccccc32)cc1.Cl (stereo not shown)  -72.9%
87. CC(=O)Nc1ccc(SC[C@H](c2ccccc2)N2CCN(CCc3ccccc3)CCC2=O)cc1  -75.1%
88. CCOc1ccc(C(O)Cn2c(=N)n(CCN3CCCCC3)c3ccccc32)cc1.Cl (stereo not shown)  -77.2%
